This note sets out measurements from PubChem BioAssay (NCATS).

Results filed as inconclusive are left out. Calls of active or inactive are those of the source. Calls follow the shape of the dose curve; as a rule, active = well fitted inhibition curve with a large enough effect; inconclusive = small, poorly fitted or top-dose-only effect; inactive = flat fitted curve, though single readings scatter.

For this assay, the system named is CRL-7250. Nature of the assay: qHTS assay to identify novel small-molecules to repurpose for Merkel cell carcinoma treatment (AID 1296009). Also: nearly all actives have a fitted effect of over 60% in size. The conditions noted are these: MCC and control cell lines, CellTiter-Glo viability, 72 h; series mostly up to 92 µM; activity change, negative = cytotoxicity: at the top concentration. The method in brief:
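qHTS format: cells treated with library compounds in DMSO across 8 (NPC) or 11 (MIPE) concentrations. Readout after 72 hr at 37 degree celsius was CellTiter-Glo luminescence.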
On the technique in general: qHTS replaces the single test concentration by a dilution series.
Take `C/C=C/C=C/C(O)=C1/C(=O)[C@]2(C)C(=O)[C@@](C)(O)[C@H]1[C@H]([C@@]1(C)OC(=O)C(C)=C1O)[C@H]2C(=O)CC/C=C/C`: the “outcome” value is “inactive [at 17.4 µM]”.
Next, `CC1(C)C2CCC1(C)C(OC(=O)C(O)(CC(=O)O)CC(=O)O)C2` (stereo not given): “inactive”; `O=S(=O)(Nc1ccccn1)c1ccc(N=Cc2c(O)[nH]c3ccc4ncsc4c23)cc1`: “inactive [at 9.27 µM]”.
As to `O=C(/C=C/c1ccccc1)OC[C@H]1O[C@@H](OC(=O)c2cc(O)c(O)c(O)c2)[C@H](O)[C@@H](O)[C@@H]1O`, the “outcome” value is “inactive [at 17.4 µM]”.
As for `COc1ccc(C(=O)CC(=O)O)c2c1C=CC(C)(C)O2`, the call was inactive.
The same measure for `C[C@@H]1C[C@@H](O)[C@@]2(CO)C(CO)=CCC[C@@H]2[C@@]12C[C@@H](c1ccoc1)OC2=O`: “inactive”; for `COc1cc(C[C@H]2COC(=O)[C@@H]2Cc2ccc(O)c(OC)c2)ccc1O`: “inactive”.
Next, `CN1C(=O)c2ccccc2-n2c(nc3ccccc3c2=O)/C1=C/c1ccccc1`: “inactive”; `N#CC1C(=O)N=C(c2cc(Cl)ccc2O)C=C1c1cc(OCc2ccccc2)cc(OCc2ccccc2)c1` (stereo not given): “inactive”.
As to `NC(=O)c1ccc(F)c2c1C[C@@H](N(C1CCC1)C1CCC1)CO2`, the result was inactive.
Regarding `COC(=O)C1=COC(OC2OC(CO)C(O)C(O)C2O)C2C1C=CC2(O)CO` (stereo not given), the “outcome” value was “inactive [at 17.4 µM]”.
The same measure for `CC(=O)O[C@@H]1[C@@H](OC(=O)/C=C/c2ccccc2)[C@@H](OC(C)=O)[C@H](O[C@H]2[C@@H]3C=CO[C@@H](O[C@@H]4O[C@H](CO)[C@@H](O)[C@H](O)[C@H]4O)[C@@H]3[C@@]3(CO)O[C@@H]23)O[C@H]1C`: “inactive [at 17.4 µM]”; for `C=C1CC[C@H]2[C@@](C)(CCC(OC3OC(CO)C(O)C(O)C3O)[C@@]2(C)CO)C1C(=O)CC1=CCOC1=O` (stereo not given in full): “inactive [at 17.4 µM]”; for `C=C(C(=O)O)C1CC(O)C2(C)CCCC(C)(O)C2C1` (stereo not given): “inactive”.
The same measure for `CC(C)(C)NS(=O)(=O)c1cncc(-c2cc(F)c3nc(N)nn3c2)c1`: “inactive”; for `C=C1C(=O)OC2CC(C)=C(C(C)CCCO)C(O)C12` (stereo not given): “inactive”; for `O=C(O)c1cccc(C(=O)CCC2OC(n3cnc4c(=O)[nH]cnc43)C(O)C2O)c1` (stereo not given): “inactive [at 17.4 µM]”.
In the case of `CC(=O)OC1C(O)C2C(C)C3=CC(=O)OC3(O)CC2C2(C)CCCC(C)(CO)C12` (stereo not given), the “outcome” value is “inactive [at 17.4 µM]”.
The same measure for `C/C(=C\CCC1(C)C2CC3C(C2)C31C)C(=O)O` (stereo not given): “inactive”; for `CC(/C=C/C1(O)C(C)(C)CC(O)CC1(C)O)OC1OC(CO)C(O)C(O)C1O` (stereo not given): “inactive [at 17.4 µM]”; for `CC1CCC2(C)CCC3(C)C(=CCC4C5(C)CCC(O)C(C)(C(=O)O)C5CCC43C)C2C1C` (stereo not given): “inactive [at 17.4 µM]”.
In the case of `CC1CC2OCC3(O)CCC(O)C(C14CC(c1ccoc1)OC4=O)C23CO` (stereo not given), the compound was classed as inactive.
The same measure for `C=Cc1cc2oc(-c3ccc(O)c(F)c3)nc2cc1O`: “inactive”.
Regarding `C=C1CC2C3(C)C(O)CC(=O)C(C)(C)C3C(OC(C)=O)C(OC(C)=O)C2(C)C2C(=O)OC(C)(C(=O)OC)C(=O)C12C` (stereo not given), the “outcome” value is “inactive [at 17.4 µM]”.
The same measure for `OC1COC(OCC2OC(OCCc3ccccc3)C(O)C(O)C2O)C(O)C1O` (stereo not given): “inactive [at 17.4 µM]”; for `Cc1ccc(Sc2cncc3sc(C(N)=O)cc23)cc1`: “inactive”.
The same measure for `COC(=O)[C@@H](NC(=O)[C@H](CC(C)C)NC(=O)N(Cc1ccccc1)C[C@@H](O)[C@H](Cc1ccccc1)NC(=O)OC(C)(C)C)C(C)C`: “inactive [at 9.27 µM]”.
The same measure for `CC1=C2C(=O)C=C(CO)[C@@H]2[C@H]2OC(=O)[C@H](C)[C@@H]2[C@@H](O)C1`: “inactive”.
`Nc1c(-c2ccccc2)nc(Cl)c2c(O)n[nH]c(=O)c12`: the call was inactive.
For the compound `C=C[C@H]1[C@H](O[C@@H]2O[C@H](CO)[C@@H](O)[C@H](O)[C@H]2O)OC=C2C(=O)N3Cc4c([nH]c5ccccc5c4=O)[C@@H]3C[C@H]21`, the “outcome” value is “inactive [at 17.4 µM]”.
Turning to `COc1cccc(OC)c1-c1cc(C(=O)N[C@@H](CC(C)C)C(=O)O)nn1-c1ccnc2cc(Cl)ccc12`, the outcome was inactive.
Consider `CC(C)(C)NCC(O)COc1cccc2c1CCCC2=O` (stereo not given), for which the result was inactive.
As to `CC(C)(O)C1CCC2(C)C3C(O)C4C(C13)C42CO` (stereo not given), the compound was called inactive.
Next, `C=C1CCC2C(C)(C(=O)OC)CCCC2(C)C1CCC(C)CC(=O)O` (stereo not given): “inactive”.
As for `CN1CCN(C2=Nc3ccccc3Nc3ccc(OS(=O)(=O)C(F)(F)F)cc32)CC1`, the compound was classed as inactive.
The same measure for `O=C(O)CCc1cccc(O[C@@H]2O[C@H](CO)[C@@H](O)[C@H](O)[C@H]2O)c1O`: “inactive”; for `COc1cnc(-n2cnc(C)n2)c2[nH]cc(C(=O)C(=O)N3CCN(C(=O)c4ccccc4)CC3)c12`: “inactive”; for `O=S(=O)(Nc1cc(Cl)c(Oc2cnc3ccccc3c2)c(Cl)c1)c1ccc(Cl)cc1Cl`: “inactive”.
Next, `CC(C)(O)C1OC1C1=CC(=O)C2(C)OC2C1O` (stereo not given): “inactive”.
The same measure for `CC(C)c1c(O)ccc2c1CC[C@H]1C(C)(C)CCC[C@]21C`: “inactive”.
